Bioassay records deposited in PubChem by National Center for Advancing Translational Sciences (NCATS).
Hits are enriched below; roughly 10% of the tested compounds scored in any of these assays.
RORg inh: ROR gamma (mouse) transcription inhibition; Drosophila S2 Gal4-RORgamma UAS-luciferase reporter, 20 h; Potency, µM (top dose mostly 53.6 µM), most hits filed as inhibitors; actives 5.4% (n = 310,000); AID 2551; also: nearly all actives have a fitted effect of over 60% in size
Target sequence (P51450 whole entry, looked up, the tested form may be a part): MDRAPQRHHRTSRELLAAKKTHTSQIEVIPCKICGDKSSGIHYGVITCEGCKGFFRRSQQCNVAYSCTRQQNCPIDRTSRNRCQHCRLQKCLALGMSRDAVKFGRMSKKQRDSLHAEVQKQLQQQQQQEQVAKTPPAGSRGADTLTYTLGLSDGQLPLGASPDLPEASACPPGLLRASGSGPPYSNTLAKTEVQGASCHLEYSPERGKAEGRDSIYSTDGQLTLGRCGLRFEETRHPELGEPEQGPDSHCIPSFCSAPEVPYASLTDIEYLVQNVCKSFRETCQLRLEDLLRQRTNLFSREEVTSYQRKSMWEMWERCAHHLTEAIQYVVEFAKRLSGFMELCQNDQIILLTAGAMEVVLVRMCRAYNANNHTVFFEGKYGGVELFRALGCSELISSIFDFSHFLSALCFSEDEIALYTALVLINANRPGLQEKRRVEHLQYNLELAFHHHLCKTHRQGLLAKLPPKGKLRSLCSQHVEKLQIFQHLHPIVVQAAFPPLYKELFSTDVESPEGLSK
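Read-out: Photinus luciferase luminescence; inhibitors lower reporter signal. Insect Schneider cells with Gal4-ROR gamma fusion under metallothionein promoter, UAS reporter; 700 uM final copper sulfate induction, 20 hr, ambient temperature.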
MCF10A rereplic: DNA re-replication induction in MCF 10a cells; actives 2.9% (n = 350,000); Potency, µM (titrated, usually from 46.1 µM), actives largely listed as activators; AID 624296; MCF 10A DNA re-replication, Hoechst nuclear intensity, 48 h; also: nearly all actives have a fitted effect of over 50% in size
VP16 counter: counter-screen for ROR gamma inhibitors: Gal4-VP16 reporter | actives 3.5% (n = 310,000) | Drosophila S2 Gal4-VP16 UAS-luciferase, luminescence, 20 h | Potency, µM (series often up to 53.6 µM), actives largely listed as inhibitors | AID 2546;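 also: Gal4-VP16 expression switched on by copper sulfate through the metallothionein promoter; nearly all actives have a fitted effect of over 50% in size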
ELG1 DNA repair: ELG1-dependent DNA repair inhibition; HEK293T ELG1-luciferase reporter, luminescence, 16 h; DNA damage induced by 5-fluorouridine; Potency, µM (titrated, usually from 46.1 µM), hits mostly inhibitors; actives 2.3% (n = 330,000); AID 504467; also: nearly all actives have a fitted effect of over 55% in size
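Quantitative HTS, concentration-response format. 2,000 cells/well co-treated with 5-fluorouridine and compound, 16 hr in 5% CO2 at 37 °C; ONE-Glo luminescence read after 30 min.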
SW480 rereplic: induces DNA re-replication in SW480 colon adenocarcinoma cells; SW480 DNA re-replication, Hoechst DNA content imaging, 48 h; Potency, µM (titrated, usually from 46.1 µM), actives largely listed as activators; actives 1.8% (n = 340,000); AID 624297; also: nearly all actives have a fitted effect of over 55% in size
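First, 250 cells per well were seeded. Next, compound or vehicle (23 nL) was pinned in, plates sat 48 hr at 37 C. Finally Hoechst was added for 40 min before fluorescence scanning.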
Of the large screens only hits and unclear results are named; the others gave an inactive call. Calls follow the shape of the dose curve; as a rule, active = well fitted curve in the direction sought with a large enough effect; inconclusive = small, poorly fitted or top-dose-only effect, or another doubt; inactive = no such curve, though single readings can be large; an effect the other way counts as inactive or inconclusive.

CSCSC1=C(C#N)C(c2ccc(Cl)cc2)C(C(C)=O)=C(C)N1 (stereo unspecified)	RORg inh 14µM, VP16 counter inconclusive (no result: MCF10A rereplic, SW480 rereplic)
Cc1ccc(C)c2sc(NC(=O)C3CC3)nc12	none
Cc1ccc(S(=O)(=O)NCCC(=O)Nc2ccncc2)cc1C	SW480 rereplic 0.65µM (no result: RORg inh, VP16 counter)
COc1ccccc1/C=N/NC(=O)c1cccc2ccccc12	SW480 rereplic inconclusive
CCCCNC(=S)NNc1c(Cl)cc(Cl)cc1Cl	RORg inh 2.5µM, VP16 counter 5µM
CC(C)CC(=O)Nc1ccc(N2CCOCC2)cc1	ELG1 DNA repair inconclusive
COC(=O)C1NC(=O)N2C(C(=O)OC)C(C)(C)S[C@H]12 (stereo partly specified)	none (no result: RORg inh, VP16 counter, ELG1 DNA repair)
CCc1noc(C)c1C(=O)Nc1cc(Cl)ccc1N1CCOCC1	ELG1 DNA repair inconclusive (no result: RORg inh, VP16 counter)
CC1CC(C)(C)CC2(C1)NC(=O)N(CC(=O)N1CCN(S(=O)(=O)c3cccs3)CC1)C2=O (stereo unspecified)	none (no result: RORg inh, VP16 counter)
COc1ccc(/C(C)=N/N2C(C)CCCC2C)c(OC)c1 (stereo unspecified)	RORg inh 13µM, VP16 counter inconclusive
O=C(NC1CCCCC1)N1CCCCCC1	none
Cc1cc(C(=O)NCc2cc(C(=O)O)co2)co1	none
CCC1C(=O)C[C@H]2CCN3C(=O)CCCC1C23 (stereo partly specified)	none
Cc1ccccc1N(C(=O)c1snc(C(N)=O)c1N)C(C(=O)NC1CCCC1)c1ccco1 (stereo unspecified)	MCF10A rereplic inconclusive
CCCn1c(-c2cc(OC)c(OC)c(OC)c2)nc2nc3ccccc3nc21	ELG1 DNA repair 16.4µM
COCc1cc(C)nc(SCc2ccc(Br)cc2)c1C#N	SW480 rereplic inconclusive (no result: RORg inh, VP16 counter, ELG1 DNA repair)
Cc1ccc(CS(=O)(=O)CC(C)(O)c2ccc(Cl)cc2)cc1 (stereo unspecified)	none
O=C(Nc1ccccc1C(=O)Nc1nncs1)c1ccccc1	MCF10A rereplic inconclusive, ELG1 DNA repair 20.6µM
COc1ccc(C(=O)CSc2[nH]c(=O)cc(C(F)(F)F)c2C#N)cc1	RORg inh inconclusive, MCF10A rereplic 18µM, SW480 rereplic inconclusive
S=C(NCC1CCCO1)Nc1cc(Cl)c(Cl)cc1Cl (stereo unspecified)	RORg inh 3.2µM, VP16 counter 18µM
C=CCC(O)[C@H](Cc1cnc2ccccc2c1)[C@H](/C=C/CCCC)c1ccccc1 (stereo partly specified)	none (no result: MCF10A rereplic, ELG1 DNA repair, SW480 rereplic)
CN1CCN(C(=S)c2cn(CCOc3ccccc3)c3ccccc23)CC1	RORg inh 11µM, VP16 counter inconclusive
O=C(N/N=C/c1ccc(N2CCCCC2)o1)C(O)(c1ccccc1)c1ccccc1	RORg inh 11µM, MCF10A rereplic inconclusive, VP16 counter 13µM
COc1ccc(/C=C2\CC/C(=C\c3ccc(OC)cc3OC)C2=O)c(OC)c1	MCF10A rereplic inconclusive
COc1ccc(NC(=S)Nc2cccnc2)c(OC)c1	none
C/C(=N\NC(=S)NCCc1ccccc1)c1ccc(Cl)cc1	RORg inh 3.5µM, VP16 counter 3.2µM, ELG1 DNA repair inconclusive (no result: SW480 rereplic)
C=CCn1c(C(C)NC(=O)c2ccccc2C)n[nH]c1=S (stereo unspecified)	RORg inh inconclusive
Cc1cccc(-n2c(SCC(=O)Nc3ccc4c(c3)OCO4)nnc2-c2ccoc2C)c1	RORg inh 2µM, MCF10A rereplic inconclusive, VP16 counter inconclusive
CC(C)(C)c1ccc(-c2nnc(NC(=O)c3ccccc3)s2)cc1	RORg inh 7.94µM, MCF10A rereplic inconclusive, VP16 counter inconclusive, ELG1 DNA repair inconclusive
COc1ccc(NC(=O)N2CCCC2C(=O)NCc2cccs2)cc1 (stereo unspecified)	none
Cc1ccc(C(=O)c2c(C)oc3c2C(=O)C(=O)c2ccccc2-3)cc1	RORg inh 5µM, MCF10A rereplic 18µM, VP16 counter 3.5µM, ELG1 DNA repair inconclusive, SW480 rereplic 13µM
CCC(=O)N/C(N)=N/c1nc(C)c2cc(C)c(C)cc2n1	RORg inh 1µM, SW480 rereplic inconclusive
Cc1ccc(/C=C2\C(=N)N3N=C(CC(=O)N4CCOCC4)SC3=NC2=O)o1	none
C/C(=N\NC(=S)Nc1c(C)cccc1C)c1cc2ccccc2o1	RORg inh 1µM, MCF10A rereplic inconclusive, VP16 counter 7.1µM
COc1ccc(C(=O)Oc2cccc3cccnc23)cc1[N+](=O)[O-]	RORg inh 2.2µM, MCF10A rereplic inconclusive, VP16 counter 3.2µM, SW480 rereplic inconclusive
COc1ccc(NC(=O)NC2CCCCC2C)cc1 (stereo unspecified)	ELG1 DNA repair inconclusive
COCCn1c(C)cc(C(=O)CSc2cc(C)c3ccc(OC)cc3n2)c1C	RORg inh 6.31µM, MCF10A rereplic inconclusive, VP16 counter 2.24µM
CCN(C(=O)COC(=O)c1ccc2ccccc2n1)c1c(N)n(Cc2ccccc2)c(=O)[nH]c1=O	ELG1 DNA repair inconclusive (no result: RORg inh, VP16 counter)
COc1cccc(N2CCN(C(=O)CN(C)S(=O)(=O)c3ccc4c(c3)c(=O)n(C)c(=O)n4C)CC2)c1	none
COc1ccc(-c2cc3nc(C)n(N)c(=O)c3s2)cc1	RORg inh 1.78µM, VP16 counter 1.26µM, ELG1 DNA repair inconclusive
COc1ccccc1C1C2=C(CC(C)(C)CC2=O)N(CC(=O)O)C2=C1C(=O)CC(C)(C)C2	MCF10A rereplic 21µM
COc1ccc(-c2cc3nc4n(c(=O)c3s2)CCCCC4)cc1	ELG1 DNA repair inconclusive
CC1(C)OC(C(O)(c2cccc3c2oc2ccccc23)c2cccc3c2oc2ccccc23)C(C(O)(c2cccc3c2oc2ccccc23)c2cccc3c2oc2ccccc23)O1 (stereo unspecified)	none (no result: MCF10A rereplic, ELG1 DNA repair, SW480 rereplic)
NNC(=O)CCN1CCN(C(c2ccccc2)c2ccccc2)CC1	none
CCOCCCN(C(=O)c1snc(C(N)=O)c1N)C(C(=O)NC(C)(C)C)c1ccc(Cl)cc1 (stereo unspecified)	none
CCN(CC)c1nc(OCCNC(=O)Nc2ccccc2)nc(N(CC)CC)n1	MCF10A rereplic inconclusive, ELG1 DNA repair 18µM
COc1ccc(CCNc2nc(-c3ccccn3)cs2)cc1OC	RORg inh inconclusive, ELG1 DNA repair 18µM
